High-throughput results (PubChem)
Compounds with a hit are over-represented: about 14% of the library has one in this group of screens.
MARV entry inh: blocks Marburg virus binding to or entry into cells. Marburg virus pseudotyped entry inhibition, cell reporter. hit rate 1.8% among 300,000. Potency, µM (series often up to 37.8 µM), inactives show at the highest dose activity change, negative = inhibition, hits mostly inhibitors; calls by dose curve; tested in HEK293 cells; note: potency is the fitted concentration of half-maximal effect
HCV inhibitor: HCV inhibition; Huh7.5.1 HCVcc-Cre infection, luciferase reporter, 44 h; Potency, µM (series often up to 41.8 µM), for inactives: at the top dose activity change, negative = inhibition, usual class: inhibitors; hit rate 3.4% among 340,000; AID 651820; note: potency is the fitted concentration of half-maximal effect
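Compounds are dispensed onto cells plated 4 h earlier at 1,000 per well, with HCVcc-Cre virus (about 0.5 moi) added next. Following 44 h of culture, luminescent signal is measured for 15 sec after 15 min with substrate at room temperature.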
Pf growth 96h: P. falciparum growth inhibition at 96 hour, primary screen for plastid delayed-death inhibitors; P. falciparum luciferase reporter growth, 96 h; AID 504834; Potency, µM (highest dose often 28.7 µM), for inactives: top-dose activity change, negative = inhibition, hits mostly inhibitors; hit rate 6.9% among 320,000; note: potency is the fitted concentration of half-maximal effect
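P. falciparum expressing integrated firefly luciferase, in erythrocytes at 2% hematocrit, 0.05% parasitemia, incubated with compounds 96 h at 37 C, 5% CO2. Growth inhibition read as loss of luminescence; two-generation exposure targets delayed-death apicoplast inhibitors.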
HCMV inh: blocks human cytomegalovirus replication. hit rate 4.5% among 410,000. AID 1259415. activity change, negative = inhibition, % at 57.5 µM. HFF cells, HCMV-luciferase reporter, 72 h; active compounds read low; in the data active = activity change below about -60%; inconclusive = no clear call, values can overlap the other calls; inactive = above about -39%
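HFF cells seeded 16 h at 37C, treated with compounds, infected with luciferase-reporter HCMV at MOI 1 PFU/cell; luciferase read at 72 h post infection, normalized to buffer-only and Salinomycin controls.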
Pf growth 48h: P. falciparum growth inhibition at 48 hours (one generation). P. falciparum luciferase growth in erythrocytes, 48 h. Potency, µM (highest dose often 28.7 µM), inactives show top-dose activity change, negative = inhibition, usual class: inhibitors. hit rate 5.9% among 310,000. AID 504832; note: potency is the fitted concentration of half-maximal effect
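Read-out is firefly luciferase luminescence from an integrated reporter in P. falciparum, so falling signal marks reduced parasite growth. Infected erythrocytes were at 2% hematocrit and 0.1% parasitemia (final) in Albumax-supplemented RPMI 1640.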
Lassa entry inh: Lassa virus entry inhibition; AID 540256; Lassa virus pseudotype entry inhibition, cell reporter; hit rate 1.2% among 300,000; Potency, µM (series often up to 37.9 µM), inactives show at the highest dose activity change, negative = inhibition, actives largely listed as inhibitors; calls by dose curve; tested in HEK293 cells; note: potency is the fitted concentration of half-maximal effect; nearly all actives have a fitted effect of over 50% in size
Numbers without * were called inactive; [ ] = another dose, or the depositor's remark. Unless noted, calls come from the whole dose curve; as a rule, active = well fitted inhibition curve with a large enough effect; inconclusive = small, poorly fitted or top-dose-only effect, or another doubt; inactive = no such curve, though single readings can be large or run the other way. % is set by controls: 0 for no effect and ±100 for the full control effect.

Results for CCCCN(CC)CCCNC(=O)c1c(C)oc2ncnc(N3CCOCC3)c12 ?
HCMV inh: -66*; Lassa entry inh: 21%[46.1 µM]

Results for CCc1ccc(OCCNC(=O)c2ccco2)cc1 ?
HCV inhibitor: 20%; Pf growth 96h: 37%; HCMV inh: 31; Pf growth 48h: -28%

How did O=C(CNc1cc(S(=O)(=O)N2CCOCC2)ccc1N1CCCC1)N1CCc2ccccc21 do in these assays?
MARV entry inh: -25%; HCV inhibitor: inconclusive; Pf growth 96h: inconclusive; HCMV inh: inconclusive; Pf growth 48h: 13µM*; Lassa entry inh: -9%

How did O=C(/C=C/c1cccs1)N1CCC2(CC1)Oc1ccc(F)cc1C(=O)C21CC(c2ccccc2)=NO1 (stereo not drawn) do in these assays?
HCV inhibitor: -10%; Pf growth 96h: 9.3µM*; HCMV inh: 0; Pf growth 48h: 10µM*

How did CCc1ccc(NCc2cc3ccc(OC)cc3n(CC(=O)Nc3ccccc3C)c2=O)cc1 do in these assays?
HCMV inh: -34; Lassa entry inh: -6%[46.1 µM]

How did Cc1cccc(-c2nnc3n2N=C(c2ccccc2Br)CS3)c1 do in these assays?
MARV entry inh: inconclusive; HCV inhibitor: inconclusive; Pf growth 96h: -19%; HCMV inh: -83*; Pf growth 48h: inconclusive; Lassa entry inh: inconclusive

How did COc1ccc2c(c1)-c1nc(/N=C/c3c(O)ccc4ccccc34)sc1CC2 do in these assays?
MARV entry inh: inconclusive; HCV inhibitor: 13µM*; Pf growth 96h: 4.7µM*; HCMV inh: 18; Pf growth 48h: 11%; Lassa entry inh: -20%

Results for Cc1cc(C)n2nc(SCc3ccccc3)nc2n1 ?
HCV inhibitor: -8%; Pf growth 96h: 1%; HCMV inh: 7; Pf growth 48h: 4%

What do the screens show for `O=C(Nc1cccc(Cl)c1Cl)C1CC(=O)N(c2ccc(Br)cc2)C1` (stereo not drawn)?
MARV entry inh: inconclusive; HCV inhibitor: inconclusive; Pf growth 96h: 10µM*; HCMV inh: -92*; Pf growth 48h: 0%; Lassa entry inh: -5%

How did COc1ccc(S(=O)(=O)N2CCOC2CNC(=O)C(=O)NCCc2ccc(OC)c(OC)c2)cc1 (stereo not drawn) do in these assays?
MARV entry inh: inconclusive; HCV inhibitor: inconclusive; Pf growth 96h: inconclusive; HCMV inh: -68*; Pf growth 48h: -8%; Lassa entry inh: inconclusive

Results for COc1ccc(CCN2C(=O)c3oc4cc(C)cc(C)c4c(=O)c3C2c2ccc(F)cc2)cc1OC (stereo not drawn) ?
MARV entry inh: 5%[46.1 µM]; HCMV inh: -4; Lassa entry inh: 3%[46.1 µM]

Results for CC(C(=O)OCC(=O)c1ccc([N+](=O)[O-])cc1)N1C(=O)C2C3CCC(C3)C2C1=O (stereo not drawn) ?
MARV entry inh: -25%[46.1 µM]; HCV inhibitor: 1%; Pf growth 96h: 10µM*; HCMV inh: -25; Pf growth 48h: 53%; Lassa entry inh: 0%[46.1 µM]

What do the screens show for `COc1ccc(-c2cc(-c3ccccc3)n3ncnc3n2)cc1`?
MARV entry inh: inconclusive; HCV inhibitor: inconclusive; Pf growth 96h: 0%; HCMV inh: 11; Pf growth 48h: -15%; Lassa entry inh: -23%

What do the screens show for `COc1cc2c3c(c1OC)-c1cc(O)ccc1CC3NCC2` (stereo not drawn)?
MARV entry inh: -19%[46.1 µM]; HCV inhibitor: -16%; Pf growth 96h: 38%; HCMV inh: -27; Pf growth 48h: -12%; Lassa entry inh: 0%

Results for CCn1cc(C(=O)N[C@@H](CCSC)C(=O)NCCOC)c(=O)c2cc3c(cc21)OCO3 ?
MARV entry inh: 29%[46.1 µM]; HCV inhibitor: 10%; Pf growth 96h: 12µM*; HCMV inh: 39; Pf growth 48h: inconclusive; Lassa entry inh: 20%[46.1 µM]

Results for COc1cccc(OC)c1C(=O)OCc1c(-c2ccccc2)ncc2ccccc12 ?
HCV inhibitor: -25%; HCMV inh: -30

How did O=C1OCCC1Sc1nc2ccccc2n1-c1ccccc1 (stereo not drawn) do in these assays?
MARV entry inh: -16%[46.1 µM]; HCV inhibitor: 6%; Pf growth 96h: 12µM*; HCMV inh: 7; Lassa entry inh: -13%

What do the screens show for `CCC(=O)N1CCc2cc(Br)cc(S(=O)(=O)CCC(=O)NCc3ccc(F)cc3)c21`?
MARV entry inh: -6%[46.1 µM]; HCMV inh: -5; Lassa entry inh: inconclusive
